# Data published in PubChem BioAssay (Tox21).
# Values without a mark were called inactive. A call without a number means that no potency is given here. Activity calls are given as the source filed them. Unless noted, the call rests on the fitted dose curve; in most records, active means well fitted curve in the direction sought with a large enough effect in the repeat runs; inconclusive means weak or mixed curves; inactive means no such curve, though single readings can be large; an effect the other way counts as inactive or inconclusive.
# Legend:
# [1] = qHTS assay to identify small molecule antagonists of the thyroid receptor (TR) signaling pathway - cell viability counter screen (AID 743064); further: nearly all actives have a fitted effect of over 50% in size; further: potency means the concentration at half of the fitted maximal effect
# How it was run: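 Viability of T3-stimulated (1 nM final) GH3.TRE-Luc cells is measured by CellTiter-Fluor fluorescence after 23.5 h compound exposure at 37 °C plus 30 min reagent incubation.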
# [2] = qHTS assay to identify small molecule antagonists of the thyroid receptor (TR) signaling pathway (AID 743065); further: nearly all actives have a fitted effect of over 55% in size; further: potency means the concentration at half of the fitted maximal effect
# How it was run: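 GH3.TRE-Luc rat pituitary cells carrying two TR response elements driving luciferase were plated for 4 h, given compound plus 1 nM T3 (final), and incubated 23.5 h at 37 C. ONE-Glo luminescence measured reporter inhibition; CellTiter-Fluor fluorescence tracked cytotoxicity.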
# [3] = tested on: thyroid hormone receptor (rat, GH3 cells); assay: qHTS assay to identify small molecule agonists of the thyroid receptor (TR) signaling pathway (AID 743066; calls by dose curve)
# [4] = biological target: Estrogen receptor (Homo sapiens) (UniProt P03372); assay: qHTS assay to identify small molecule antagonists of the estrogen receptor alpha (ER-alpha) signaling pathway (AID 743069; active means well fitted curve in the direction sought with a large enough effect in the signal ratio in the repeat runs, not every such curve was filed as active; inconclusive means weak or mixed curves, or effect the other way; inactive means no such curve, though single readings can be large or run the other way; the % refers to the signal ratio; further: potency means the concentration at half of the fitted maximal effect)
# Chain of Estrogen receptor (Homo sapiens) (P03372 whole entry, looked up): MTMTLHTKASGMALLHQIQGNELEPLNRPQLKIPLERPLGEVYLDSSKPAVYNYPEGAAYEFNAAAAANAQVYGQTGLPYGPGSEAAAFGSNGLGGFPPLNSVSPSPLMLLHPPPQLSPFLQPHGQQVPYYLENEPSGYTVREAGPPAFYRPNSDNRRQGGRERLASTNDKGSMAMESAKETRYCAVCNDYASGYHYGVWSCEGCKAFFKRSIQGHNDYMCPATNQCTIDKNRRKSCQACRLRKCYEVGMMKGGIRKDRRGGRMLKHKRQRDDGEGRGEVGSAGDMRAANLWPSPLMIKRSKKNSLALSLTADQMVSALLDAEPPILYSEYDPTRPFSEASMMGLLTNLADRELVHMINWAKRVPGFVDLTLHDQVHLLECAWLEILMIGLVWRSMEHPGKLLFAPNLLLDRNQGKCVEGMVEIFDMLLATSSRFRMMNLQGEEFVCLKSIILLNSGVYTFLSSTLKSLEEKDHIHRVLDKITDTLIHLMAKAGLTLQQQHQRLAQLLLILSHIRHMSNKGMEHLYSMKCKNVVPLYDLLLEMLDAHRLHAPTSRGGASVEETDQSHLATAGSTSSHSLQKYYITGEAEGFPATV
# How it was run: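 Estradiol-stimulated ER-alpha-UAS-bla HEK293 cells, 18 hr compound exposure at 37C. LiveBLAzer B/G substrate, 2 hr RT, fluorescence read.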
# [5] = biological target: Estrogen receptor (Homo sapiens) (UniProt P03372); assay: qHTS assay to identify small molecule agonists of the estrogen receptor alpha (ER-alpha) signaling pathway (AID 743075; calls by dose curve;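 further: HEK293 GripTite cells with ER-alpha and UAS-driven beta-lactamase reporter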; further: potency means the concentration at half of the fitted maximal effect)
# [6] = biological target: Estrogen receptor (Homo sapiens) (UniProt P03372); assay: qHTS assay to identify small molecule agonists of the estrogen receptor alpha (ER-alpha) signaling pathway using the BG1 cell line (AID 743079); conditions: BG1Luc4E2 cells, ERE-luciferase agonist, 22 h; activation: at 70.3 µM (top of the series); further: nearly all actives have a fitted effect of over 20% in size; further: potency means the concentration at half of the fitted maximal effect
# [7] = qHTS assay to identify small molecule antagonists of the estrogen receptor alpha (ER-alpha) signaling pathway using the BG1 cell line (AID 743080; calls by dose curve;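 further: BG1 cells stimulated with 17beta-estradiol alongside compound; nearly all actives have a fitted effect of over 25% in size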; further: potency means the concentration at half of the fitted maximal effect)
# How it was run: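 Luminescence from a 4×ERE-luciferase reporter in BG1-Luc-4E2 cells served as read-out. Cells, pre-cultured 5 days in stripped-serum phenol-red-free medium, were exposed to compound with 17beta-estradiol co-stimulation for 21.5 h at 37 C.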
# [8] = qHTS assay to identify small molecule antagonists of the estrogen receptor alpha (ER-alpha) signaling pathway using the BG1 cell line - cell viability counter screen (AID 743081);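 further: compound given together with 17beta-estradiol as the ER stimulus; nearly all actives have a fitted effect of over 45% in size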; further: potency means the concentration at half of the fitted maximal effect
# Aromatase (Homo sapiens) = Aromatase (Homo sapiens) (UniProt P11511); assay: qHTS assay to identify aromatase inhibitors (AID 743083); further: nearly all actives have a fitted effect of over 55% in size; further: potency means the concentration at half of the fitted maximal effect
# Chain of Aromatase (Homo sapiens) (P11511 whole entry, looked up): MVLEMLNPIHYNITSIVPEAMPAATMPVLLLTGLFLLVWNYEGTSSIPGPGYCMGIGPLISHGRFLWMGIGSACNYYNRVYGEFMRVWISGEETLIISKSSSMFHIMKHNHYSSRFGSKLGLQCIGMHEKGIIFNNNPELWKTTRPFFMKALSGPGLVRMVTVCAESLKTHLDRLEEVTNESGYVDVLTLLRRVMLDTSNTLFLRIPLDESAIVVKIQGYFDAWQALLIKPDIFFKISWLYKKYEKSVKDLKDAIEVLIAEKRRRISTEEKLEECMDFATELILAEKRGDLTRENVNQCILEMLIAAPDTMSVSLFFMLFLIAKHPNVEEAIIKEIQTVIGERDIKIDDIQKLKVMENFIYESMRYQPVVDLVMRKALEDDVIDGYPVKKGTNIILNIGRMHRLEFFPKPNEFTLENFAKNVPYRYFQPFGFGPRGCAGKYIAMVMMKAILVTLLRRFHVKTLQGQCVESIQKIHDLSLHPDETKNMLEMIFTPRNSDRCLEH
# [9] = qHTS assay to identify aromatase inhibitors - cell viability counter screen (AID 743084);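 further: cells stimulated with testosterone during compound exposure; nearly all actives have a fitted effect of over 55% in size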; further: potency means the concentration at half of the fitted maximal effect
# [10] = biological target: Aryl hydrocarbon receptor (Homo sapiens) (UniProt P35869); assay: qHTS assay to identify small molecule that activate the aryl hydrocarbon receptor (AhR) signaling pathway (AID 743085);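 further: HG2L7.5c1 human HepG2 liver cells with stably integrated DRE-driven firefly reporter; nearly all actives have a fitted effect of over 15% in size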
# Chain of Aryl hydrocarbon receptor (Homo sapiens) (P35869 whole entry, looked up): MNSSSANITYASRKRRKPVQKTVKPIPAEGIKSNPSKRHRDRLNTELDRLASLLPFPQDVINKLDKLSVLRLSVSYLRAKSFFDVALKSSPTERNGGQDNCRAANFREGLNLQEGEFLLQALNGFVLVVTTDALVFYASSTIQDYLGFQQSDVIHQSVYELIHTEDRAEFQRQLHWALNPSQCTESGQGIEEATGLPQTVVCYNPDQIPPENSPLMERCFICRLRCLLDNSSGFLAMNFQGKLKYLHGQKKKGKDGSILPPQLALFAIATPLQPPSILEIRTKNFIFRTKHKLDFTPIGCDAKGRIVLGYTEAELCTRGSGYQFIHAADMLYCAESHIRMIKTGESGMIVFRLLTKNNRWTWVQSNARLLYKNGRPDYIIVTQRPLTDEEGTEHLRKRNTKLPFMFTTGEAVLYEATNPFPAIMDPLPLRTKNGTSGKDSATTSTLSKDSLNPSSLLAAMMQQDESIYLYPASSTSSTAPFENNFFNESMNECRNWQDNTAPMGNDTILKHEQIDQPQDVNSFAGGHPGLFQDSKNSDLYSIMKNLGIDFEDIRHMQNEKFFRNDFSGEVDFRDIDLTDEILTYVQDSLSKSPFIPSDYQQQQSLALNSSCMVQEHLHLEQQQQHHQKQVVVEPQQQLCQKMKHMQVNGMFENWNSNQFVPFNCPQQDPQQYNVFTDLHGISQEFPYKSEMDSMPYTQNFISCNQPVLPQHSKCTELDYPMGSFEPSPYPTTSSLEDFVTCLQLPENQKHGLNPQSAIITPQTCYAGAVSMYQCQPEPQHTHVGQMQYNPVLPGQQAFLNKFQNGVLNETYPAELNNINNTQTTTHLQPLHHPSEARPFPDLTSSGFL
# How it was run: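 A multiplexed format paired cell viability (CellTiter-Fluor fluorescence) with AhR-dependent luciferase output (ONE-Glo luminescence) in the same wells of HepG2 DRE-luc cells after 24 h compound exposure at 37C.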
# [11] = qHTS assay to identify small molecule that activate the aryl hydrocarbon receptor (AhR) signaling pathway - cell viability counter screen (AID 743086); further: nearly all actives have a fitted effect of over 45% in size; further: potency means the concentration at half of the fitted maximal effect
# How it was run: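 HepG2-AhR-luc (HG2L7.5c1) cells, 4000/well, were preincubated 5 h at 37C, exposed to compound in qHTS format for 24 hr at 37C, then given CellTiter-Fluor for 30 min; viability was read as fluorescence in the reporter wells.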
# [12] = biological target: Peroxisome proliferator-activated receptor gamma (Homo sapiens) (UniProt P37231); assay: qHTS assay to identify small molecule agonists of the peroxisome proliferator-activated receptor gamma (PPARg) signaling pathway (AID 743094; active means well fitted activation curve with a large enough effect in the signal ratio in the repeat runs, not every such curve was filed as active; inconclusive means weak or mixed curves, or effect the other way; inactive means no such curve, though single readings can be large or run the other way; the % refers to the signal ratio)
# Chain of Peroxisome proliferator-activated receptor gamma (Homo sapiens) (P37231 whole entry, looked up): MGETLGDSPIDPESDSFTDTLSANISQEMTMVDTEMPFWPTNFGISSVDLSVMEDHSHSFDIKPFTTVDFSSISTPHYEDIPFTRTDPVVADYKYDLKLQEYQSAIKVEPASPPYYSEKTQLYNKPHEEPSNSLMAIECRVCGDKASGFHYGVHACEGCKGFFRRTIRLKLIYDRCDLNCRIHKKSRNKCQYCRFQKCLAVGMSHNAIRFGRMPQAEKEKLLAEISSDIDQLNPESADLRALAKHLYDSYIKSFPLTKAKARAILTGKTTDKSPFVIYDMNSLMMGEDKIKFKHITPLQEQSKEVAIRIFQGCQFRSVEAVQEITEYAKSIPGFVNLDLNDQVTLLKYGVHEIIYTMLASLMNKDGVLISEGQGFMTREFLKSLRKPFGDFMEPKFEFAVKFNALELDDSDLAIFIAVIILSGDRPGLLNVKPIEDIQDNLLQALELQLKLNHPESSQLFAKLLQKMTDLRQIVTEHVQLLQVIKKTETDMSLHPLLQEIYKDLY
# How it was run: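 Following 5 h plating at 37C, PPARg-bla HEK293H cells receive compound or DMSO for 17 h; fluorescence intensity is recorded after LiveBLAzer B/G loading for 1 h at room temperature.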
# [13] = qHTS assay to identify small molecule phospholipidosis (PLD) inducers (AID 1259344; active means well fitted curve in the direction sought with a large enough effect; inconclusive means small, poorly fitted or top-dose-only effect, or another doubt; inactive means no such curve, though single readings can be large; an effect the other way counts as inactive or inconclusive)
# How it was run: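 HepG2 cells grown on collagen I take up LipidTOX Red while exposed to compound for 24 h; after fixation they are imaged at 20x and pit metrics are extracted.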
# [14] = biological target: Nuclear receptor subfamily 1 group I member 2 (Rattus norvegicus) (UniProt Q9R1A7); assay: Rat pregnane X receptor (rPXR) activation by small molecules, qHTS assay (AID 1346983); conditions: rPXR luciferase reporter cells, One-Glo luminescence, 24 h; max activation: active compounds read high; further: nearly all actives have a fitted effect of over 20% in size
# Chain of Nuclear receptor subfamily 1 group I member 2 (Rattus norvegicus) (Q9R1A7 whole entry, looked up): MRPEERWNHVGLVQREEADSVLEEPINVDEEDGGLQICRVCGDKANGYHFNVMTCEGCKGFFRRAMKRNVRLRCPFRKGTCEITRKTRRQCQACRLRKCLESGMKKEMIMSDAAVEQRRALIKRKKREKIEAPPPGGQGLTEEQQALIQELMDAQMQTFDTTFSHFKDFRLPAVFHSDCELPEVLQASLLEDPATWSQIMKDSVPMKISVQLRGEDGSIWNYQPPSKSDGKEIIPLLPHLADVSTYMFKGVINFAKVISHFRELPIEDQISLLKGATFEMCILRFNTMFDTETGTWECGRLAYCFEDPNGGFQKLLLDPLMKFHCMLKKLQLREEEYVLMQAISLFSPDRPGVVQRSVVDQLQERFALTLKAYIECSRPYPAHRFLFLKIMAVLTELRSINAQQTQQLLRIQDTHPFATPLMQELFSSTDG
# How it was run: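 Cell-based rPXR luciferase reporter assay, 2,000 cells per well, rested 5hr at 37 C before compound addition in DMSO, then 24 hr at 37 C. One-Glo reagent was added and luminescence read after 30 min at room temperature.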
# [15] = biological target: Nuclear receptor subfamily 1 group I member 2 (Homo sapiens) (UniProt O75469); assay: CYP3A4 induction through human pregnane X receptor (PXR) by small molecules, qHTS assay (AID 1346984); further: nearly all actives have a fitted effect of over 40% in size
# How it was run: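 qHTS, concentration-response format: HepG2 DPX-2 line, PXR/CYP3A4-luc. Exposure 24 h, 37C. Substrate Luciferin-IPA 3uM final, 3 h. Detection One-Glo, 30 min RT.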
# [16] = biological target: Nuclear receptor subfamily 1 group I member 2 (Homo sapiens) (UniProt O75469); assay: Human pregnane X receptor (PXR) activation by small molecules, qHTS assay (AID 1346985); further: nearly all actives have a fitted effect of over 40% in size
# How it was run: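 DPX-2 cells (HepG2 co-transfected with a PXR response element and a CYP3A4-promoter luciferase construct) were seeded at 2,000 per well, rested 5 hr at 37C, then exposed to DMSO-dissolved compounds for 24 hr. Activation was read as luciferase luminescence.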
# [17] = qHTS assay to identify small molecule antagonists of the estrogen receptor alpha (ER-alpha) signaling pathway - cell viability counter screen (AID 743074; calls by dose curve;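 further: HEK293 cells carrying ER-alpha-UAS-bla reporter stimulated with 17beta-estradiol; nearly all actives have a fitted effect of over 45% in size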; further: potency means the concentration at half of the fitted maximal effect)
Compound,Potency [1],Potency [2],Potency [3],Potency [4],Potency [5],Potency [6],Potency [7],Potency [8],Potency (Aromatase (Homo sapiens)),Potency [9],Potency [10],Potency [11],Potency [12],Potency [13],max activation [14] [%],Potency [15],Potency [16],Potency [17],activation [6]
Nc1nc2[nH]cc(CCc3ccc(C(=O)N[C@@H](CCC(=O)O)C(=O)O)cc3)c2c(=O)[nH]1,inactive,inactive,inactive,inactive,inactive,inactive,inactive,inactive,inactive,inactive,inactive,inactive,inactive,inactive,-1.09,inactive,inactive,,
CN(C)c1ccc(C(=C2C=CC(=[N+](C)C)C=C2)c2c(O)c(S(=O)(=O)[O-])cc3cc(S(=O)(=O)O)ccc23)cc1,29.8 µM (active),11.9 µM (active),inactive,inactive,inactive,,,23.7 µM (active),26.6 µM (active),29.8 µM (active),inactive,26.6 µM (active),inactive,inactive,-15.3,inactive,inactive,,
NC(=O)c1ccc[n+]([C@@H]2O[C@H](COP(=O)([O-])OP(=O)(O)OC[C@H]3O[C@@H](n4cnc5c(N)ncnc54)[C@H](O)[C@@H]3O)[C@@H](O)[C@H]2O)c1,inactive,inactive,inactive,inactive,inactive,inactive,inactive,inactive,inactive,inactive,inactive,inactive,inactive,inactive,-1.3,inactive,inactive,,
CCOC(=O)c1c[nH]c2cc(OCC(C)C)c(OCC(C)C)cc2c1=O,inactive,inactive,inactive,inactive,inactive,inactive,inactive,inactive,inactive,inactive,,inactive,inactive,inactive,-0.745,inactive,inactive,inactive,
CCOC(=O)O[C@]1(C(=O)COC(=O)CC)CC[C@H]2[C@@H]3CCC4=CC(=O)C=C[C@]4(C)[C@H]3[C@@H](O)C[C@@]21C,inactive,inactive,inactive,inactive,inactive,inactive,,inactive,inactive,inactive,inactive,inactive,inactive,inactive,13.1,inactive,inactive,inactive,
[O]=[Bi][O]C(=O)[O][Bi]=[O],inactive,inactive,inactive,inactive,inactive,inactive,,inactive,inactive,inactive,inactive,inactive,inactive,inactive,-3.15,inactive,inactive,inactive,
C[C@]12CC[C@@H]3c4ccc(O)cc4CC[C@H]3[C@@H]1CC[C@@H]2OP(=O)(O)O,inactive,inactive,inactive,,0.0013 µM [inconclusive] (active),0.0021 µM (active),inactive,inactive,inactive,inactive,inactive,inactive,inactive,inactive,0.522,inactive,inactive,inactive,
CCCCCCCCCCCCCCCCOCCOCCOCCOCCOCCOCCOCCOCCOCCOCCOCCOCCOCCOCCOCCOCCOCCOCCOCCOCCO,29.8 µM (active),26.6 µM (active),inactive,4.25 µM [inconclusive] (active),,,3.76 µM (active),23.7 µM (active),,,inactive,,,inactive,-15.6,inactive,inactive,21.3 µM (active),
CCCc1nc(C(C)(C)O)c(C(=O)OCc2oc(=O)oc2C)n1Cc1ccc(-c2ccccc2-c2nn[nH]n2)cc1,inactive,inactive,inactive,,,,,inactive,inactive,inactive,inactive,inactive,inactive,inactive,-4.8,inactive,inactive,inactive,
CC(=O)Oc1c(C)cc(OCC(O)CNC(C)C)c(C)c1C (centres undefined),inactive,inactive,inactive,,10.7 µM [inconclusive] (active),3.76 µM (active),,inactive,inactive,inactive,inactive,inactive,inactive,inactive,-4.59,inactive,inactive,inactive,
CS(=O)(=O)c1ccc(C2=C(c3ccccc3)C(=O)OC2)cc1,inactive,inactive,inactive,,,,,inactive,inactive,inactive,inactive,inactive,inactive,inactive,-0.681,inactive,inactive,inactive,
C[C@]12CC[C@@H]3c4ccc(OC(=O)c5ccccc5)cc4CC[C@H]3[C@@H]1CC[C@@H]2O,inactive,inactive,inactive,,0.0007 µM [inconclusive] (active),,,inactive,inactive,inactive,inactive,inactive,inactive,inactive,-1.5,inactive,inactive,inactive,82.8% (active)
